Sampled rows, rich in hits. Any-hit rate of the full collection: about 8%.
HCV inh = qHTS Assay for Inhibitors of Hepatitis C Virus (HCV). Huh7.5.1 HCVcc-Cre infection, luciferase reporter, 44 h. Potency, µM (highest dose often 41.8 µM), hits mostly inhibitors. AID 651820, 2012. 340,000 tested, 3.4% active; active = well fitted inhibition curve with a large enough effect; inconclusive = small, poorly fitted or top-dose-only effect, or another doubt; inactive = no such curve, though single readings can be large or run the other way
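Seed cells (1,000/well) for 4 h; treat with compound and infect with HCVcc-Cre, moi about 0.5. Incubate 44 h, then detect luciferase activity.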
SARS PLP yeast = qHTS of Yeast-based Assay for SARS-CoV PLP | S. cerevisiae expressing SARS-CoV PLpro, growth rescue | Potency, µM (titrated, usually from 32.9 µM), usual class: activators | 330,000 tested, 0.19% active | AID 485353, 2010; calls by dose curve; also: nearly all actives have a fitted effect of over 55% in size
MARV entry inh = qHTS for inhibitors of binding or entry into cells for Marburg Virus | Marburg virus pseudotyped entry inhibition, cell reporter | 300,000 tested, 1.8% active | AID 540276, 2011 | Potency, µM (top dose mostly 37.8 µM), most hits filed as inhibitors; calls by dose curve; tested in HEK293 cells
HCMV antiviral = qHTS Assay for inhibitors of the human cytomegalovirus (HCMV); HFF cells, HCMV-luciferase reporter, 72 h; active compounds read low; activity change, negative = inhibition, % at 57.5 µM; 410,000 tested, 4.5% active; AID 1259415, 2018; in the data active = activity change below about -60%; inconclusive = no clear call, values can overlap the other calls; inactive = above about -39%
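Cell-based, HFFs, 1000 cells/well, 16 h 37C; cpds in DMSO + HCMV-luc, MOI 1 PFU/cell; 72 h 37C; OneGlo luminescence after 5 min RT; norm. to buffer vs Salinomycin 10uM.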
FMDV antiviral = High Throughput Screening for Foot and Mouth Disease Virus Antivirals. Potency, µM (top dose mostly 57.9 µM), actives largely listed as inhibitors. FMDV antiviral cell-based qHTS. AID 1159524, 2015. 410,000 tested, 1.2% active; calls by dose curve; tested in HEK293T cells; also: read-out not given here; nearly all actives have a fitted effect of over 45% in size
LASV entry inh = qHTS for Inhibitors of binding or entry into cells for Lassa Virus; Lassa virus pseudotype entry inhibition, cell reporter; Potency, µM (series often up to 37.9 µM), actives largely listed as inhibitors; 300,000 tested, 1.2% active; AID 540256, 2011; calls by dose curve; tested in HEK293 cells; also: nearly all actives have a fitted effect of over 50% in size
Hits are given with their value; i = inactive; ? = inconclusive; nt = no result shown; + = active, no number; ! = not confirmed by another sample.

SMILES	HCV inh	SARS PLP yeast	MARV entry inh	HCMV antiviral	FMDV antiviral	LASV entry inh
CCOC(=O)CC1CCCCN1C(=O)c1cc(COc2cccc3cnccc23)on1 (centres undefined)	2.24µM	i	nt	-87.0	2.82µM	nt
CCc1c(C)nc(Nc2nc(C)c3ccc(OC)cc3n2)[nH]c1=O	?	i	i	i	nt	i
CCOC(=O)CC(NC(=O)CCc1c(C)nc2c(c(C)nn2-c2ccc(C)c(C)c2)c1C)c1ccc(C)cc1 (centres undefined)	nt	nt	i	i	i	i
Cc1ccc(-n2c(C)cc(/C=N/NC(=O)c3ccc(CN4CCOCC4)cc3)c2C)cc1	10µM	i	i	?	?	i
Cc1ccc(NS(=O)(=O)c2cccc(C(=O)NCC3CCCO3)c2)cc1 (centres undefined)	?	i	?	i	i	10µM
COc1ccc(Cl)cc1Nc1nc(-c2sc(NC(=O)CC(C)C)nc2C)cs1	11.2µM	i	nt	i	i	nt
Cc1cccc(OCCCC(=O)Nc2ccc(N(C)C)cc2)c1	i	i	i	i	i	i
COCCNC(=O)C(c1ccc(C)o1)N(Cc1ccco1)C(=O)c1snc(C(N)=O)c1N (centres undefined)	i	i	i	?	i	i
O=C(CCl)N1c2ccccc2CCc2ccccc21	nt	i	nt	-102	nt	nt
COCCNC(=O)Nc1ccc2c(c1)N(C)C(=O)c1ccccc1S2	i	i	i	i	i	i
NC(=O)C1CCN(S(=O)(=O)c2ccc(N3CCCCS3(=O)=O)cc2)CC1	nt	nt	nt	i	i	?
CCCCC[C@H](C)N1C[C@@H](COCc2ccccc2)Oc2cc(N3CC[C@H](N(C)C)C3)ccc2S1(=O)=O	nt	nt	nt	?	i	nt
CN(C)c1oc(-c2ccccc2Cl)nc1C#N	25.1µM	i	i	i	i	i
COn1c(C)c(C)c2c3nonc3ccc21	?	i	?	-65	i	i
O=C(NCc1ccccc1)C(Nc1ccccc1)c1ccccc1F (centres undefined)	nt	nt	nt	i	nt	nt
C/C(=N\NC(=O)COc1ccc(C(C)(C)C)cc1)c1ccc(N2CCOCC2)cc1	i	i	i	i	i	1.3µM
COc1ccc(C(=O)N2CCN(Cc3ccc4c(c3)OCO4)CC2)cc1[N+](=O)[O-]	?	i	?	-83	i	?
CCCCCCC(C)(C)c1ccc([C@@H]2C[C@H](O)CC[C@@H]2CCCO)c(O)c1	nt	nt	13µM	nt	?	nt
CN1CCN(c2nc(-c3ccccc3)cc(C(F)(F)F)n2)CC1	?	i	?	i	i	i
CCN(CC)S(=O)(=O)c1cccc(-c2nnc(SC(C)C(=O)NCCC3=CCCCC3)o2)c1 (centres undefined)	11µM!	i	i	?	?	?
COc1cc(/C=N/NC(=O)c2ccc(CSc3nc4ccccc4[nH]3)cc2)ccc1O	?	i	i	i	i	i
c1ccc(CCc2nc(-c3cccnc3)no2)cc1	11.2µM	i	i	i	i	i
NNc1ncnc2sc3c(c12)CCC3	?	i	i	i	i	i
COc1ccc(CNC(=O)C(C)n2nc(C)c3c(C)n(-c4ccc(C)cc4)nc3c2=O)cc1 (centres undefined)	?	i	i	-68	?	i
Cc1cc(C(=O)O)ccc1N/C=C1\CCCC(C)C1=O (centres undefined)	i	i	7.9µM	i	?	13µM
SMILES	HCV inh	SARS PLP yeast	MARV entry inh	HCMV antiviral	FMDV antiviral	LASV entry inh
Cc1cnc(C)c(Nc2nc(C(N)c3ccccc3)cs2)n1 (centres undefined)	nt	nt	nt	i	i	nt
COc1ccc(CCNC(=O)c2cc(=O)c3cc(C)ccc3o2)cc1OC	22µM	i	nt	?	?	nt
COc1ccc(OC)c(C(C(=O)NC2CCCCC2)N(C(=O)c2snc(C(N)=O)c2N)c2ccccc2OC)c1 (centres undefined)	i	i	?	-61	i	?
COc1ccc(CN2C(=O)C(n3cccc3)c3ccccc32)cc1 (centres undefined)	nt	nt	nt	i	nt	nt
COC(=O)c1ccc(Cl)c(NC(=O)C2CCN(S(=O)(=O)Cc3ccccc3)CC2)c1	nt	nt	?	i	i	i
Cc1c(Cc2ccccc2)c(=O)oc2cc(OCC(=O)NCc3ccccn3)ccc12	?	i	i	-63.0	i	i
CC1CCN(S(=O)(=O)c2ccc(NC(=O)CN3CCCC3)cc2)CC1	?	i	i	i	i	nt
COC(=O)CC=C[C@@H](C)[C@@H](C=NOC[C@@H](O)COCc1ccco1)OC	nt	nt	i	nt	nt	nt
